{"source": "a collection of fitness landscapes (doi:10.1016/j.celrep.2020.107928)", "parents": {"B1": {"name": "Caulobacter ParB omega fusion; a variant is named by its letters at X, in order, B8GW30 (parent)", "chain": "MESVVVGEPGMSEGRRGLGRGLSALLGEVDAAPAQAPGEQLGGSREAPIEILQRNPDQPRRTFREEDLEDLSNSIREKGVLQPILVRPSPDTAGEYQIVAGERAWRAAQRAGLKTVPIMVRELDDLAVLEIGIIENVQRADLNVLEEALSYKVLMEKFERTQENIAQTIGKSXSHVANXMRLLXLPDEVQSYLVSGELTAXHARAIAAAADPVALAKQIIEGGLSVRETEALARKAPNLSAGKSKGGRPPRVKDTDTQALESDLSSVLGLDVSIDHRGSTGTLTITYATLEQLDDLCNRLTRGI"}}, "note": "The full ranking holds about 81,000 sequences; the median of “one-hybrid fitness for binding NBS DNA” is about -0.1, and the highest 2% start at about 0.36. The sample holds the highest values, similar sequences and a random draw of the others, so the mix is not that of the screen.", "data": [{"variants_of": "B1", "experiment": "one-hybrid fitness for binding NBS DNA (the Noc-binding site; scaled: cognate 1, non-cognate 0); higher = stronger binding", "settings": "with NBS DNA site", "procedure,_shortened": "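Fitness here means the log change in variant-to-wild-type read ratio between plasmids sequenced before and after selection. That scale was set so cognate equals 1 and non-cognate equals 0. The selection was a bacterial one-hybrid screen of Caulobacter ParB libraries, four specificity codons randomised, in E. coli USO carrying a HIS3 reporter with the site 19 bp from the promoter, grown 48 hours at 37°C on M9-minus-histidine with 0.1 mM IPTG and 5 mM 3-AT.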", "values": [{"variant": "PILE", "one-hybrid fitness for binding NBS DNA": "≤ 0.2"}, {"variant": "WLPE", "one-hybrid fitness for binding NBS DNA": "≤ 0.2"}, {"variant": "CTVI", "one-hybrid fitness for binding NBS DNA": "≤ 0.2"}, {"variant": "RAMV", "one-hybrid fitness for binding NBS DNA": "≤ 0.2"}, {"variant": "RMCP", "one-hybrid fitness for binding NBS DNA": "≤ 0.2"}, {"variant": "RSCS", "one-hybrid fitness for binding NBS DNA": 0.343}, {"variant": "RTCH", "one-hybrid fitness for binding NBS DNA": 0.234}, {"variant": "RKCS", "one-hybrid fitness for binding NBS DNA": 0.525}, {"variant": "RTCP", "one-hybrid fitness for binding NBS DNA": "≤ 0.2"}, {"variant": "RTCS", "one-hybrid fitness for binding NBS DNA": 0.467}, {"variant": "RKCP", "one-hybrid fitness for binding NBS DNA": "≤ 0.2"}, {"variant": "RCCS", "one-hybrid fitness for binding NBS DNA": 0.46}, {"variant": "RMCS", "one-hybrid fitness for binding NBS DNA": 0.383}, {"variant": "RMCD", "one-hybrid fitness for binding NBS DNA": "≤ 0.2"}, {"variant": "RPCS", "one-hybrid fitness for binding NBS DNA": "≤ 0.2"}, {"variant": "RKCN", "one-hybrid fitness for binding NBS DNA": "≤ 0.2"}, {"variant": "IART", "one-hybrid fitness for binding NBS DNA": "≤ 0.2"}, {"variant": "NTSG", "one-hybrid fitness for binding NBS DNA": "≤ 0.2"}, {"variant": "NVYS", "one-hybrid fitness for binding NBS DNA": "≤ 0.2"}, {"variant": "KVTC", "one-hybrid fitness for binding NBS DNA": "≤ 0.2"}, {"variant": "QPTP", "one-hybrid fitness for binding NBS DNA": "≤ 0.2"}, {"variant": "RWEY", "one-hybrid fitness for binding NBS DNA": "≤ 0.2"}, {"variant": "ARSD", "one-hybrid fitness for binding NBS DNA": "≤ 0.2"}, {"variant": "RCSW", "one-hybrid fitness for binding NBS DNA": "≤ 0.2"}, {"variant": "RTFN", "one-hybrid fitness for binding NBS DNA": "≤ 0.2"}, {"variant": "RTFS", "one-hybrid fitness for binding NBS DNA": 0.339}, {"variant": "RTAH", "one-hybrid fitness for binding NBS DNA": "≤ 0.2"}, {"variant": "RTFR", "one-hybrid fitness for binding NBS DNA": 0.441}, {"variant": "RTAN", "one-hybrid fitness for binding NBS DNA": "≤ 0.2"}, {"variant": "RTAR", "one-hybrid fitness for binding NBS DNA": 0.548}, {"variant": "VCRV", "one-hybrid fitness for binding NBS DNA": "≤ 0.2"}, {"variant": "RISE", "one-hybrid fitness for binding NBS DNA": "≤ 0.2"}, {"variant": "TSIF", "one-hybrid fitness for binding NBS DNA": "≤ 0.2"}, {"variant": "HHVS", "one-hybrid fitness for binding NBS DNA": "≤ 0.2"}, {"variant": "SALW", "one-hybrid fitness for binding NBS DNA": "≤ 0.2"}, {"variant": "HAHM", "one-hybrid fitness for binding NBS DNA": "≤ 0.2"}, {"variant": "QQMF", "one-hybrid fitness for binding NBS DNA": "≤ 0.2"}, {"variant": "QQMR", "one-hybrid fitness for binding NBS DNA": 0.584}, {"variant": "QQMN", "one-hybrid fitness for binding NBS DNA": "≤ 0.2"}, {"variant": "QQMT", "one-hybrid fitness for binding NBS DNA": 0.499}, {"variant": "QQMS", "one-hybrid fitness for binding NBS DNA": 0.368}, {"variant": "QQMP", "one-hybrid fitness for binding NBS DNA": "≤ 0.2"}, {"variant": "QQMD", "one-hybrid fitness for binding NBS DNA": "≤ 0.2"}, {"variant": "QQMH", "one-hybrid fitness for binding NBS DNA": 0.222}, {"variant": "QQMK", "one-hybrid fitness for binding NBS DNA": "≤ 0.2"}, {"variant": "TPTE", "one-hybrid fitness for binding NBS DNA": "≤ 0.2"}, {"variant": "MRFN", "one-hybrid fitness for binding NBS DNA": "≤ 0.2"}, {"variant": "SLPK", "one-hybrid fitness for binding NBS DNA": "≤ 0.2"}, {"variant": "RCHW", "one-hybrid fitness for binding NBS DNA": "≤ 0.2"}, {"variant": "TPGK", "one-hybrid fitness for binding NBS DNA": "≤ 0.2"}, {"variant": "DQFT", "one-hybrid fitness for binding NBS DNA": "≤ 0.2"}, {"variant": "QQAD", "one-hybrid fitness for binding NBS DNA": "≤ 0.2"}, {"variant": "QQAT", "one-hybrid fitness for binding NBS DNA": 0.482}, {"variant": "QQAH", "one-hybrid fitness for binding NBS DNA": 0.284}, {"variant": "QQFT", "one-hybrid fitness for binding NBS DNA": 0.435}, {"variant": "DRLH", "one-hybrid fitness for binding NBS DNA": "≤ 0.2"}, {"variant": "NPTI", "one-hybrid fitness for binding NBS DNA": "≤ 0.2"}, {"variant": "WVVG", "one-hybrid fitness for binding NBS DNA": "≤ 0.2"}, {"variant": "ARKE", "one-hybrid fitness for binding NBS DNA": "≤ 0.2"}, {"variant": "GRRW", "one-hybrid fitness for binding NBS DNA": "≤ 0.2"}, {"variant": "PTWL", "one-hybrid fitness for binding NBS DNA": "≤ 0.2"}, {"variant": "PTTT", "one-hybrid fitness for binding NBS DNA": "≤ 0.2"}, {"variant": "ARAA", "one-hybrid fitness for binding NBS DNA": "≤ 0.2"}, {"variant": "RHGE", "one-hybrid fitness for binding NBS DNA": "≤ 0.2"}, {"variant": "QELE", "one-hybrid fitness for binding NBS DNA": "≤ 0.2"}, {"variant": "DGQC", "one-hybrid fitness for binding NBS DNA": "≤ 0.2"}, {"variant": "KKKY", "one-hybrid fitness for binding NBS DNA": "≤ 0.2"}, {"variant": "RSWM", "one-hybrid fitness for binding NBS DNA": "≤ 0.2"}, {"variant": "QRRY", "one-hybrid fitness for binding NBS DNA": 0.718}, {"variant": "QRDY", "one-hybrid fitness for binding NBS DNA": 0.289}, {"variant": "QSLY", "one-hybrid fitness for binding NBS DNA": "≤ 0.2"}, {"variant": "QRCY", "one-hybrid fitness for binding NBS DNA": 0.508}, {"variant": "QCNY", "one-hybrid fitness for binding NBS DNA": 0.297}, {"variant": "QPCY", "one-hybrid fitness for binding NBS DNA": "≤ 0.2"}, {"variant": "QCLY", "one-hybrid fitness for binding NBS DNA": "≤ 0.2"}, {"variant": "QREY", "one-hybrid fitness for binding NBS DNA": 0.256}, {"variant": "QRLY", "one-hybrid fitness for binding NBS DNA": 0.447}, {"variant": "QRNY", "one-hybrid fitness for binding NBS DNA": 0.556}, {"variant": "QRPY", "one-hybrid fitness for binding NBS DNA": "≤ 0.2"}, {"variant": "QSCY", "one-hybrid fitness for binding NBS DNA": "≤ 0.2"}, {"variant": "HFFC", "one-hybrid fitness for binding NBS DNA": "≤ 0.2"}, {"variant": "LYPV", "one-hybrid fitness for binding NBS DNA": "≤ 0.2"}, {"variant": "TISM", "one-hybrid fitness for binding NBS DNA": "≤ 0.2"}, {"variant": "AKHW", "one-hybrid fitness for binding NBS DNA": "≤ 0.2"}]}]}
